# Rows were chosen to be rich in hits. Some 11% of all compounds tested hit in one or more screens of this group.
# Luciferase inh = Firefly luciferase inhibition profiling of diverse chemical library using quantitative high-throughput screening | Luciferin 4-monooxygenase (Photinus pyralis), P08659 | purified P. pyralis luciferase, luminescence, biochemical | Potency, µM (series often up to 115 µM), actives largely listed as inhibitors | 76,000 tested, 2.5% active | AID 1347043, 2019; note: nearly all actives have a fitted effect of over 65% in size
# Target sequence (P08659 whole entry, looked up): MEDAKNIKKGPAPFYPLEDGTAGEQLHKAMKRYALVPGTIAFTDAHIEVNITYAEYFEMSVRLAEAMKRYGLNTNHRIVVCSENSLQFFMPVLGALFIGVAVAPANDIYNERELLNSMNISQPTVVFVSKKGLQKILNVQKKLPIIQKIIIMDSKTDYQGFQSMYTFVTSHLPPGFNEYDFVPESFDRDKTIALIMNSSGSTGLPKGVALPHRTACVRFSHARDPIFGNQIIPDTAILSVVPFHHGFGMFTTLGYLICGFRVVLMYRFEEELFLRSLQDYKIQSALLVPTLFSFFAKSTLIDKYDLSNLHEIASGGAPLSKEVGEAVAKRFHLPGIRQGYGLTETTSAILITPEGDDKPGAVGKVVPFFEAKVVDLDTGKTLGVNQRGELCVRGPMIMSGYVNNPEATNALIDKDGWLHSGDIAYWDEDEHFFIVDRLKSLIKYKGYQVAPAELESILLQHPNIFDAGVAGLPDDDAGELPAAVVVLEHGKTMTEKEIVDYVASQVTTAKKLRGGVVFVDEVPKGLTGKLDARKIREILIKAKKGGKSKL
#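 Biochemical qHTS: compound (6-point titration) added to 10uM D-luciferin plus 10uM ATP in Tris acetate pH 7.5 buffer with Mg, Tween-20 and BSA, then purified enzyme at 10nM; light output imaged.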
# HEK293 tox = Cytotoxic Profiling in HEK 293 Cell Line of Diverse Libraries Using Quantitative High-Throughput Screening | HEK 293 viability, ATP luminescence (CellTiter-Glo), 48-72 h | Potency, µM (series often up to 115 µM), without a hit: at the highest dose activity change, negative = cytotoxicity, actives largely listed as inhibitors | 94,000 tested, 6.6% active; note: nearly all actives have a fitted effect of over 60% in size
#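 Pintool-delivered compounds were incubated with HEK 293 cells (250 cells/well) at 37 degree Celsius for 48 or 72 hr. ATP-dependent luminescence (CellTiter-Glo) then reported remaining viable cells.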
# hNpr1 antagonist = Natriuretic polypeptide receptor (hNpr1) antagonism - Primary qHTS | HEK293 hNpr1 GloSensor cGMP, ANP-stimulated luminescence | Potency, µM (titrated, usually from 46.3 µM), for inactives: at the highest dose activity change, negative = inhibition, actives largely listed as inhibitors | AID 1347048, 2019 | 76,000 tested, 1.6% active; calls by dose curve; note: nearly all actives have a fitted effect of over 60% in size
#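 HEK293 cells stably expressing human Npr1 and cGMP GloSensor pGS-40F, loaded 2 h with 2% GloSensor reagent, given compound 30 min at room temperature. Luminescence read before and 20 min after 0.1 nM hNppA.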
# 3T3 cytotox = Cytotoxic Profiling in NIH 3T3 Cell Line of Diverse Libraries Using Quantitative High-Throughput Screening | 94,000 tested, 4.3% active | NIH 3T3 viability, CellTiter-Glo ATP luminescence, 48-72 h | AID 1345082, 2018 | Potency, µM (top dose mostly 96.7 µM), without a hit: top-dose activity change, negative = cytotoxicity, actives largely listed as inhibitors; note: nearly all actives have a fitted effect of over 55% in size
#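 NIH 3T3 cells at 400 cells/well received 23 nL of compound by pintool and were incubated 48 or 72 h at 37 °C. Viability was read as ATP-coupled CellTiter-Glo luminescence.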
# * = called active by the depositor; i = inactive; ? = inconclusive; . = no result given; [ ] = another dose, or the depositor's remark. Unless noted, calls come from the whole dose curve; as a rule, active = well fitted curve in the direction sought with a large enough effect; inconclusive = small, poorly fitted or top-dose-only effect, or another doubt; inactive = no such curve, though single readings can be large; an effect the other way counts as inactive or inconclusive. % is set by controls: 0 for no effect and ±100 for the full control effect; potency is the fitted concentration of half-maximal effect.
SMILES,Luciferase inh,HEK293 tox,hNpr1 antagonist,3T3 cytotox
COCCn1ccc2c(C3=CCOCC3)nc(-c3cccc(NC(C)=O)c3)cc21,i,?,-5%[70.6 µM],?
CCOc1ccc(C(=O)NC2CCCN(c3cc(-c4ccc(OC)cc4)[nH]n3)C2)cc1OCC (stereo not drawn),i,?,1%,-15%
CN(C)C(=O)C1CCCN(Cc2cccc(-c3cccs3)c2)C1 (stereo not drawn),.,100µM*,.,?
COc1cccc(CN2CCC(Cc3ncc(C)n3Cc3ccccc3)C2)c1 (stereo not drawn),i,45µM*,-19%,35µM*
CC(C)CN1C(=O)COC[C@@H]1[C@H](O)c1ccc(NC(=O)CCc2ccccc2)cc1,i,-31%[172 µM],-8%[70.6 µM],-30%[138 µM]
CN(Cc1cccnc1)c1nc2c(c(=O)[nH]1)CCN(Cc1ccccc1Cl)CC2,i,?,-5%,?
CCNC(=O)Cc1c[nH]c2ncc(-c3cccnc3OC)cc12,i,-38%[172 µM],-15%[70.6 µM],89µM*
CN1CC(=O)N(C2CCCNCC2)Cc2c(NCCO)ncnc21 (stereo not drawn),.,-11%,.,-13%
COc1ccc(-c2ccc3c(n2)CN(Cc2ccccc2C)C(=O)CO3)cc1OC,i,?,-13%[70.6 µM],?
Cn1cccc1C(=O)C(=O)Nc1nn(C)c2cccc(N3CCOC3=O)c12,i,-15%,0%,-16%
O=C(NC1CCCc2c1[nH]c1ccc(F)cc21)c1n[nH]c2c1CCC2 (stereo not drawn),i,35µM*,-27%,35µM*
Cn1nc(-c2nncn2CC2CC2)c2c1CCN(C(=O)CCC(=O)N1CC(=O)Nc3ccccc31)C2,i,i,6%,4%
C=CCO[C@@H]1CCN2C(=O)c3cc(-c4ccccc4)ccc3NC(=O)[C@H]12,i,-26%[172 µM],-9%[70.6 µM],-26%[174 µM]
Fc1ccc2oc([C@H]3CCN(Cc4ccc(F)c(F)c4)C3)nc2c1,i,?,2%[70.6 µM],-26%[138 µM]
COc1cccc(-c2ccc(C(=O)NCCNC(=O)c3cccnc3)cc2)c1,.,?,.,-24%
COc1ccc(C(=O)N2CCCC(CN3CCC(C)CC3)CC2)cc1 (stereo not drawn),i,-11%,1%,-22%
Cc1cnc(CC2CCN(S(=O)(=O)c3ccc4c(c3)CCC4)C2)n1CC1CC1 (stereo not drawn),i,50µM*,?,?
O=C(N[C@H]1[C@H](O)[C@H](O)C[C@@H]1c1ccc(C(F)(F)F)nc1)c1cc2ccccc2s1,i,?,1%[70.6 µM],-23%[138 µM]
CC1=C[C@@H](CN2C(=O)C(C)=C(C)C2=O)[C@H](C(C)C)C[C@H]1Cc1nc2ccccc2[nH]1,i,22µM*,?,25µM*
CCN(CC)C(=O)C[C@@H]1CCNC[C@@H]1Cc1cc(-c2ccc(C(C)(C)C)cc2)on1,i,40µM*,7%[70.6 µM],40µM*
O=C(NC1CCN(c2cc(-c3ccccc3)[nH]n2)CC1)c1ccsc1,?,79µM*,-19%,-6%
COc1ccccc1Nc1ccnc(N2CCN(C(=O)Cc3cccc(Cl)c3)CC2)n1,.,45µM*,.,?
COc1ccc(NC(=O)O[C@@H]2CO[C@H]3[C@@H]2OC[C@@H]3Nc2nccc(-c3cccs3)n2)cc1,?,0%,6%,-1%
Fc1ccc(CNC[C@H]2Cn3c(-c4ccc(Cl)cc4)cnc3CO2)cc1,i,79µM*,?,?
COc1ccccc1NC(=O)N1CCC(N(C(=O)C2CC2)C2CCOCC2)CC1,i,18%,3%,-5%
SMILES,Luciferase inh,HEK293 tox,hNpr1 antagonist,3T3 cytotox
CCn1ncc(NC(=O)Cn2ncc3cc(-c4ccc(F)cc4F)ccc32)n1,?,-64%,13µM*,?
O=C(NCCc1ccccc1F)c1ccc2oc(-c3ccccn3)nc2c1,.,-1%,.,-11%
CCC1Oc2ccc(NS(=O)(=O)c3ccc(Cl)cc3)cc2CN(Cc2ccc(F)cc2)C1=O (stereo not drawn),i,?,-24%,14µM*
CNC(=O)c1cc(C2CC2)nc2onc(C3CCCN3C(=O)c3ccccn3)c12 (stereo not drawn),.,4%,.,-15%
CN(C)[S+](=O)([O-])c1ccc2c(c1)OCCN(Cc1cc(F)ccc1F)C2,i,?,-4%[70.6 µM],?
CC(C)NC(=O)N1CCN(C(=O)N2CCOCC2)[C@@H](C(=O)N[C@H](Cc2c[nH]c3ccccc23)C(N)=O)C1,i,i,0%,5%
CCCc1noc(-c2nc(-c3ccc4c(c3)OCO4)no2)n1,13µM*,-21%,-16%,-6%

# Assay outcomes (PubChem)
